Test results as given in PubChem BioAssay AID1851 (National Center for Advancing Translational Sciences (NCATS), 2009).
Values joined by “and” are separate entries in the source; they are usually repeats but may differ in a detail not shown here. Identical values can stand only once. Screen size: about 16,000 compounds; about 4,000 (25%) were called active. About 26% were inconclusive and are not listed. The call rests on the fitted dose curve; in most records, active means well fitted curve in the direction sought with a large enough effect; inconclusive means small, poorly fitted or top-dose-only effect, or effect the other way; inactive means no such curve, though single readings can be large or run the other way. The list is a sample of the results.

Biological target: Cytochrome P450 2C9 (Homo sapiens) (UniProt P11712)
Experiment: Cytochrome panel assay with activity outcomes
Details: recombinant CYP, pro-luciferin dealkylation, luminescence, p450-cyp2c9; series mostly up to 57.1 µM
On the % scale 0 is the no-effect control and ±100 the full control effect.

Cytochrome P450 2C9 (Homo sapiens), sequence (P11712 whole entry, looked up): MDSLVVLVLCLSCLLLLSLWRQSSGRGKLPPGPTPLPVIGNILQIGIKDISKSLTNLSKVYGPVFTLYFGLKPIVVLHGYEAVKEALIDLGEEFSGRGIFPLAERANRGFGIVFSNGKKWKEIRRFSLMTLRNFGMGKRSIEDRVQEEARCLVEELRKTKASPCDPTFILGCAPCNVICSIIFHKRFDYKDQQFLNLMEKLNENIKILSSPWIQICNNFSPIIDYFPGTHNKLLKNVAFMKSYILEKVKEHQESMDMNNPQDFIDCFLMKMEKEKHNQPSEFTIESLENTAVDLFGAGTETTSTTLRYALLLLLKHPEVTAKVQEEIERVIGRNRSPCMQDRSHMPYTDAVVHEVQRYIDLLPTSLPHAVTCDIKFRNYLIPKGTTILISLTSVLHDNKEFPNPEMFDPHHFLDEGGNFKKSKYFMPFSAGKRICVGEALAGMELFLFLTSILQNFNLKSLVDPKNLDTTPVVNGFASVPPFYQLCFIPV

SMILES | activity, negative = inhibition | AC50
NCCNC(=O)c1ncsc1-c1cccc(F)c1 | – | inactive
Cc1nc2ccccc2n1CC(=O)N/N=C\C=C\c1ccccc1 | – | 7.08 µM (active)
O=C(N[C@@H](c1ccccc1)[C@@H]1C[C@H]1C(=O)O)OCc1ccccc1 | – | inactive
c1ccc(CCNCc2ccco2)nc1 | 0.412% [at 11.4 µM] (inactive) | –
CCOC(=O)C1=C(CSc2nc3ccccc3s2)NC(=O)NC1c1cccc([N+](=O)[O-])c1 (stereo unspecified) | – | 3.98 µM (active)
COc1cccc(NC(=O)CSc2nc3c(c(-c4ccco4)c2C#N)CCCC3)c1 | – | inactive
N=c1ccn2c(n1)O[C@H]1[C@@H](OP(=O)(O)O)[C@H](CO)O[C@H]12 | 5.28% [at 11.4 µM] (inactive) | –
COc1ccc(NC(=O)N2CCCC3(CCN(C(=O)c4ccco4)CC3)C2)cc1 | – | inactive
CCOC(=O)CCN1C(=O)[C@H]2[C@@H]3[C@H](O)[C@H](O)CC(=O)[C@H]3CC[C@H]2C1=O | 14.8% [at 11.4 µM] (inactive) and 4.05% [at 11.4 µM] (inactive) | –
CO[C@H]1COC(=O)[C@H](C)NC(=O)C/C=C\[C@@H](C)[C@H](OC)COC(=O)[C@@H](OCc2ccccc2)/C=C\[C@@H]1C | -13.3% [at 11.4 µM] (inactive) | –
COc1ccc2c(OC)c3ccoc3nc2c1OC | – | inactive
Cn1cccc1C(=O)N1CCC2(CC1)CN(Cc1cc(C(F)(F)F)cc(C(F)(F)F)c1)C2 | – | 15.8 µM (active)
CC(=O)Nc1c2c3c(cccc3n(C)c1=O)C(=O)c1ccccc1-2 | – | 15.8 µM (active)
CCC(C)(C)n1nnnc1C(c1ccc(C)cc1)N1CCC(C)CC1 (stereo unspecified) | – | 28.2 µM (active)
CCOc1ccc(NCc2nnc(SCc3ccccc3Cl)n2-c2ccccc2)cc1 | – | 7.94 µM (active)
Cc1ccc(OCC(=O)NNC(=O)c2cc3ccccc3o2)cc1 | – | inactive
COc1ncc2nc(CCc3ccccc3)c(=O)n(C)c2n1 | – | inactive
N#Cc1cccc(NC(=O)N2CC[C@@]3(CCCN(C(=O)c4ccncc4)C3)C2)c1 | – | inactive
C[N+](C)(N)Cc1csc(-c2ccc(Cl)cc2)n1 | 2.29% [at 11.4 µM] (inactive) | –
C=CCN(CC=C)CC(O)Cn1c2ccccc2c2ccccc21 (stereo unspecified) | – | 14.1 µM (active)
COc1ccc(CCN2C(=NC(=O)CCC(=O)O)SC3CS(=O)(=O)CC32)cc1 (stereo unspecified) | – | inactive
NC(=O)OC[C@H](O)COc1ccc(Cl)cc1 | 13.5% [at 25.6 µM] (inactive) | –

SMILES | activity, negative = inhibition | AC50
COc1ccc(CNc2cc(-c3ccoc3)ncn2)c(OC)c1 | 3.4% [at 2.29 µM] (inactive) | –
S=C(NCc1ccco1)N1CCN(C(c2ccccc2)c2ccccc2)CC1 | – | 3.16 µM (active)
O=C1NCC2(CCN(CCc3ccccc3)CC2)O1 | – | inactive
O=C(CSc1ccc(Cl)cc1)Nc1ccc(N2CCN(c3ccccc3)CC2)c(F)c1 | – | inactive
Cc1ccc(S(=O)(=O)N[C@H]2COC(=O)[C@@H](C)COC(=O)[C@H](C)NC(=O)C/C=C\[C@H]2C)cc1 | 10.1% [at 11.4 µM] (inactive) | –
CC(C)(C)NC[C@H](O)COc1cccc2[nH]c(=O)[nH]c12 | – | inactive
Nc1c2c(nc3ccccc13)CCCC2 | – | inactive
CCCn1c(N)[n+](CC(=O)c2ccco2)c2ccccc21 | – | inactive
Cc1ccc(S(=O)(=O)/C(C#N)=C/c2c(N3CC(C)OC(C)C3)nc3ccccn3c2=O)cc1 (stereo unspecified) | – | 11.2 µM (active)
CCCN(CCC)C(=O)[C@@H](CCC(=O)O)NC(=O)c1ccccc1 | – | inactive
CCCCOc1cc(C(=O)NCCN(CC)CC)c2ccccc2n1 | – | inactive
c1ccc([C@@H]2CN3CCSC3=N2)cc1 | – | inactive
COc1cccc(CSCC(=O)O)c1 | -12.1% [at 11.4 µM] (inactive) | –
CC(C)OC(=O)C(C#N)c1nc2ccccc2nc1N1CCN(Cc2ccccc2)CC1 (stereo unspecified) | – | 2.82 µM (active)
COc1ccc2[nH]cc(CCNc3cc(-c4ccoc4)ncn3)c2c1 | -23.3% [at 2.29 µM] (inactive) | –
CC(=O)NCCNc1nc(-c2ccccc2Cl)nc2ccccc12 | 15.4% [at 2.29 µM] (inactive) | –
CNC(=O)c1sc(-c2cccnc2)nc1C | – | inactive
CC(C)(C)N1C(=O)[C@H]2[C@H]3[C@H](O)[C@H](O)C/C(=N/NC(=O)OCc4ccccc4)[C@H]3CC[C@@H]2C1=O | 16% [at 11.4 µM] (inactive) | –
O=C(COc1ccc(Br)cc1)Nc1ccc([N+](=O)[O-])cn1 | – | inactive
Cc1ccc(N(CCC#N)C(=O)CSc2ccc3c(c2)OCCO3)cc1 | – | 5.01 µM (active)
CS(=O)(=O)Nc1cccc(-c2cncnc2Nc2ccc(F)cc2)c1 | -8.15% [at 2.29 µM] (inactive) | –
c1cncc(-c2nccc(NCc3cccs3)n2)c1 | – | 0.398 µM (active)

SMILES | activity, negative = inhibition | AC50
COC(=O)CSc1cc(C(F)(F)F)nc(-c2ccccn2)n1 | – | inactive
COc1ccc(C(=O)NC2(C(F)(F)F)C(=O)Nc3c2c(=O)[nH]c(=O)n3CCc2ccc(OC)c(OC)c2)cc1 (stereo unspecified) | – | inactive
CC(=O)C[C@H](c1ccc([N+](=O)[O-])cc1)c1c(O)c2ccccc2oc1=O | – | 0.631 µM (active)
Fc1ccc(-c2ccnc3nc(N4CCOCC4)nn23)cc1 | – | inactive
CN1c2ccccc2C(O)=C(C(=O)Nc2ccccc2)S1(=O)=O | – | 2.82 µM (active)
COCCn1c(=O)c(-c2ccc(F)cc2)nc2cncnc21 | – | inactive
O=C(c1ccc(F)cc1)C1CCN(CCCCc2ccccc2)CC1 | – | inactive
CCOC(=O)C(CC)(CC)C(=O)/C=C/c1ccc(Br)cc1 | – | 5.01 µM (active)
CCOCCCn1cnc2c(c1=O)c1nc3ccccc3nc1n2-c1ccccc1 | – | 15.8 µM (active)
COc1ccccc1NC(=O)[C@H](COCc1ccccc1)NC(=O)OC(C)(C)C | – | 7.94 µM (active)
Cn1sc(NC(=O)c2ccccc2)nc1=O | – | 14.1 µM (active)
Nc1nc2c(c(=O)[nH]1)N(C=O)[C@H](CNc1ccc(C(=O)N[C@@H](CCC(=O)O)C(=O)O)cc1)CN2 | – | inactive
CCc1c(O)c2c(c(O)c1C(C)=O)C(=O)c1c(cc(O)c(C(=O)O)c1C(=O)O)C2=O | -13.4% [at 11.4 µM] (inactive) | –
CCN1CCc2c(sc(NC(=S)NC(=O)c3ccccc3)c2C#N)C1 | – | inactive
Cc1ccccc1NC(=O)C1CC(=O)N(c2ccc3c4c(cccc24)CC3)C1 (stereo unspecified) | – | inactive
c1cc(CSSCc2ccncc2)ccn1 | – | 1.58 µM (active)
NC[C@@H]1O[C@H](C23CC4CC(CC(C4)C2)C3)Cc2c1ccc(O)c2O | – | inactive
OC(c1ccccc1)(c1ccc(F)cc1)C(c1ccccc1)N1CCOCC1 (stereo unspecified) | – | 11.2 µM (active)
COc1ccccc1-c1nc(NCCNC(C)=O)c2ccccc2n1 | 3.78% [at 2.29 µM] (inactive) | –
O=C1[C@@H]2[C@H]3[C@H](O)[C@H](O)C/C(=N/OCc4ccccc4)[C@@H]3CC[C@H]2C(=O)N1c1ccc(F)cc1F | 12.2% [at 11.4 µM] (inactive) | –
O=C(c1ccncc1)N1CCC2(CCCN(Cc3ccccc3)C2)CC1 | – | inactive
O=C(NCCN1CCOCC1)c1ccc2ccccc2c1 | – | inactive

SMILES | activity, negative = inhibition | AC50
O=S(=O)(c1ccccc1)N1CCC2(CC1)CN(C(c1ccccc1)c1ccccc1)C2 | – | 1 µM (active)
Cc1ccccc1S(=O)(=O)c1c(C)cc(-c2ccccc2)[nH]c1=O | – | 22.4 µM (active)
O=[N+]([O-])c1ccc(Nc2nc3ccccc3s2)cc1 | – | 1.26 µM (active)
CN(c1ccc(C(=O)NCc2ccccn2)cc1)S(C)(=O)=O | – | inactive
CCOC(=O)c1ccc(-c2ccc(CO)o2)cc1 | – | 15.8 µM (active)
COc1ccc(-n2c(C)nn(C)c2=O)cc1 | – | inactive
CN(C)c1nc(-c2ccoc2)nc2ccccc12 | 21.3% [at 2.29 µM] (inactive) | –
CCOc1ccc(-n2c(SCC(=O)Nc3ccc4c(c3)OCCO4)nc3c(c2=O)SCC3)cc1 | – | 2.82 µM (active)
COC(=O)[C@@]1(Cc2ccccc2)[C@H]2c3cc(C(=O)N4CCCC4)n(Cc4ccc(C(F)(F)F)nc4)c3C[C@H]2CN1C(=O)c1ccccc1 | – | 5.01 µM (active)
Cc1noc(C)c1-c1nc(N2CCOCC2)c2ccccc2n1 | 4.41% [at 2.29 µM] (inactive) | –
O=C(O)Cc1cc2ccccc2nc1C(=O)O | – | inactive
O=[N+]([O-])c1cc(/C=N/N2CCN(C3c4ccccc4-c4ccccc43)CC2)ccc1Cl | – | inactive
Cc1cccc(CNc2ncncc2-c2ccc3c(c2)OCO3)c1 | -20.1% [at 2.29 µM] (inactive) | –
Cc1ccc(NCCC(=O)c2ccc(Cl)c(Cl)c2)cc1 | – | inactive
O=C(O)C(Cc1cccs1)C(=O)O | -6.54% [at 11.4 µM] (inactive) | –
COc1ccc(NC(=O)N2CCCC3(CCN(S(C)(=O)=O)CC3)C2)cc1 | – | inactive
CC1(C)CC(=O)C2=C(C1)Nc1cc3c(cc1C2c1ccc(F)cc1)OCO3 (stereo unspecified) | – | 4.47 µM (active)
CC(C)(C)c1ccc(C(=O)NCCC(=O)NCc2ccco2)cc1 | – | 2.24 µM (active)
CCOC(=O)CCCc1c[nH]c2ccccc12 | – | 7.94 µM (active)
O=C1c2ccccc2-c2ccc(NC(=O)[C@H]3CCCC[C@@H]3C(=O)O)cc21 | -10.8% [at 11.4 µM] (inactive) | –
